Screening data from PubChem BioAssay.
This is a sample that favours compounds with a hit; in the whole collection about 1.8% have one here.
Granule exo inh: lytic granule exocytosis inhibition | TALL-104 LAMP-1 surface exposure, flow cytometry; cells stimulated with thapsigargin and PMA | inhibition, % at 10 µM | actives 0.66% (n = 360,000) | AID 651702;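 active = inhibition above about 55%, limit read from the data; inconclusive = no clear call, values can overlap the other calls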
ABCB6 inh 2: human ABCB6 transporter inhibition; Q9NP58; K562-ABCB6 porphyrin accumulation, flow cytometry, 1 h; active compounds read low; actives 0.19% (n = 360,000); fluorescence ratio to DMSO, % at 10 µM;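 active = fluorescence ratio to DMSO below 75%, the collection mean minus 3 SD; inconclusive = too few cells collected in the well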;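 note: signal is porphyrin accumulated inside mitochondria; lower ratio means ABCB6 inhibition with less porphyrin fluorescence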
Myeloid diff 2: promotes myeloid progenitor differentiation. calls only at 10 µM. ER-HoxA9 myeloid progenitors, lysozyme-GFP differentiation, flow cytometry. AID 624256. actives 1% (n = 360,000);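 active = normalized GFP-positive differentiation at or above the plate's own cutoff, the solvent-only control mean plus 3 SD; inconclusive = no clear call, values can overlap the other calls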;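 note: cells exposed to compound for four days before flow analysis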
Numbers stand for hits; - = inactive; ? = inconclusive; . = no result shown; + = active, no number.

SMILES	Granule exo inh	ABCB6 inh 2	Myeloid diff 2
C=CCCC(=O)N1C[C@H]2CON(C)[C@H]2C[C@H]1c1cccc(N2CCOCC2)c1	-	-	-
COc1ccc(-c2ccc3oc(-c4ccc(OC)cc4)c(C#CC4(O)CCCCC4)c3c2)cc1	-	-	-
Cc1ccc2sc(N(CCCN(C)C)C(=O)c3ccc(S(=O)(=O)N4CCOCC4)cc3)nc2c1C	-	-	-
O=C(NCCc1ccccc1)C(=O)NCCC1CCCCN1S(=O)(=O)c1ccccc1 (centres undefined)	-	-	-
COc1cccc(-c2csc(N3CCN(C(=O)Nc4ccc(Cl)cc4)CC3)n2)c1	-	-	-
Cc1cc(C(=O)C(C)OC(=O)c2ccc(NC(=O)CC#N)cc2)c(C)n1-c1ccccc1 (centres undefined)	-	-	+
Cn1c(=O)[nH]c(=O)c2c1nc(Br)n2CCCO	-	-	+
COc1ccc(NC(=O)c2cccc(S(=O)(=O)NCc3ccco3)c2)c(OC)c1	-	-	-
CCCCCCOc1ccc(/C(C)=N/NC2=NCCN2)cc1	59	-	-
Cc1ccncc1C(N)=O	-	-	-
COc1ccc(/C=N/Nc2nc(-c3cccnc3)nc3ccccc23)c(OC)c1	-	-	-
COc1ccc(C(=O)NCCN2CCOCC2)cc1S(=O)(=O)Nc1ccc(C)cc1	-	-	-
COc1cccc(OC)c1C(=O)Nc1ccccc1C(=O)N1CCCC1	-	-	-
Cn1c2ccccc2c(=O)c2ccc(NCCc3cccs3)cc21	-	-	+
CC(C)(C)c1ccc(Oc2ccc(N)cn2)cc1	-	-	+
CCCc1nnc(NC(=O)CCC(=O)NC2CCCCCC2)s1	-	-	-
CC1CCN(c2ccc3c(c2)S(=O)(=O)c2cccc(C(=O)NCc4ccc(F)cc4)c2C3=O)CC1	-	-	-
CC(C)(C)OC(=O)NCc1n[nH]c(=S)n1C1CC1	-	-	-
CCOc1ccc(Br)cc1S(=O)(=O)Nc1ncn[nH]1	-	-	-
CC(C)Nc1nc(-c2ccccc2F)c2sc(-c3ccccc3)cc2n1	-	-	-
Cc1cc(C)nc(SCc2ccc(C(=O)N/N=C/c3ccccc3C(=O)O)cc2)n1	-	-	-
CC(=O)COc1ccc2c(c1C)O/C(=C\c1ccco1)C2=O	-	-	+
COc1cc(NC(=S)NCCCN2CCOCC2)cc(OC)c1	-	62	-
CC(C)(C)Cc1c(C2CCCCC2)nc2ccc(Cl)cn12	-	-	-
Cc1[nH]c2ccccc2c1C(=O)/C=C/c1ccccc1Cl	-	-	-
SMILES	Granule exo inh	ABCB6 inh 2	Myeloid diff 2
O=C(O)CC(CC(=O)Nc1nncs1)c1ccccc1 (centres undefined)	-	-	-
O=S(=O)(NCC1COc2ccccc2O1)c1ccc2ccccc2c1 (centres undefined)	-	-	-
CCOC(=O)N1CCN(S(=O)(=O)c2ccc(C(=O)Nc3sc4c(c3C(=O)OC)CCN(C)C4)cc2)CC1	-	-	-
CCOC(=O)C1=C(c2ccccc2)N(C)C(=O)NC1c1ccc(OC(F)F)c(OC)c1 (centres undefined)	-	-	+
Cc1cc(C)nc(SC2=CS(=O)(=O)c3ccccc32)n1	-	-	+
CCCc1cc(=O)[nH]c(SCC(=O)Nc2cccc3ccccc23)n1	-	-	.
CCOc1ccc(S(=O)(=O)NCc2ccccn2)cc1NC(=O)c1ccccc1F	-	-	?
CCCCn1nc(C(=O)NCC2COc3ccccc3O2)c2ccccc2c1=O (centres undefined)	-	-	-
COc1ccc(C(=O)C2CCCN(Cc3ccc(C#CCCO)cc3)C2)cc1F (centres undefined)	-	-	+
CCN1Cc2c(/C=C/c3ccccc3)nc3ccc(OC)cc3c2N(c2cccc(Cl)c2)C1	65	-	+
Nc1cccc2c(=O)[nH][nH]c(=O)c12	-	-	-
CCCCN1C(=O)C(=O)c2cc(Cl)ccc21	-	-	-
COCC1CCN(Cc2cn(Cc3ccccc3)nc2-c2cc3ccccc3o2)CC1	-	-	-
CC1=Nc2ccccc2/C1=C/c1c(C)[nH]c2ccccc12	-	-	+
CN(C)/C=C1\C=C2C(=O)c3ccccc3N2C1=O	-	-	+
